Measured values published in PubChem BioAssay (NCATS).
Inconclusive results are not listed. A call without a number means that no potency is given here. Calls of active or inactive are those of the source. Unless noted, calls follow the shape of the dose curve; as a rule, active = well fitted curve in the direction sought with a large enough effect; inconclusive = small, poorly fitted or top-dose-only effect, or another doubt; inactive = no such curve, though single readings can be large; an effect the other way counts as inactive or inconclusive.

Columns and labels:
[1] = molecular target: Alpha-galactosidase (Coffea arabica) (UniProt Q42656); experiment: Counterscreen for Glucocerebrosidase Inhibitors: qHTS Assay for Coffee Bean alpha-Galactosidase at pH 4.5 (AID 957); also: series mostly up to about 77 µM
Procedure, shortened: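 Quantitative HTS of compounds (0.7 nM to 77 uM) against coffee bean alpha-galactosidase at pH 4.5, measuring 4-methylumbelliferone fluorescence released from 80 uM substrate.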

[2] = molecular target: Alpha-galactosidase (Coffea arabica) (UniProt Q42656); experiment: Counterscreen for Glucocerebrosidase Inhibitors: qHTS Assay for Coffee Bean alpha-Galactosidase at pH 5.9 (AID 998)
Procedure, shortened: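 Fluorogenic 4-MU substrate hydrolysis, 80 uM substrate and 2 nM coffee bean alpha-galactosidase, pH 5.9 citrate buffer, 20 min at room temperature, then NaOH/glycine stop. Titration 0.7 nM–77 uM, normalized to no-enzyme and enzyme controls, AC50 via Hill equation.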

[3] = Validation screen for inhibitors of Lassa infection (AID 463096; calls by dose curve; also: potency is read from the fitted curve at half-maximal effect)

Chain of Alpha-galactosidase (Coffea arabica) (Q42656 whole entry, looked up): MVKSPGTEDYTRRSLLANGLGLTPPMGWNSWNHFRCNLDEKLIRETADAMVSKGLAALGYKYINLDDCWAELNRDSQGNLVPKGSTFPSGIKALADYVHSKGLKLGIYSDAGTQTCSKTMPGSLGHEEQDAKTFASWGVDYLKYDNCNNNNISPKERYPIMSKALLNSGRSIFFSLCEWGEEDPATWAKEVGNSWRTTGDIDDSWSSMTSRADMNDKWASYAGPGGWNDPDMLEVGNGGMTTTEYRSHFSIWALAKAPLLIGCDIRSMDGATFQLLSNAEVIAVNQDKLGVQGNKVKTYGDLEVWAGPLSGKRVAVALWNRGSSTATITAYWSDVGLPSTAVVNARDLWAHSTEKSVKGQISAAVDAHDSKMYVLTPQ

Row | Structure (SMILES) | outcome [1] | outcome [2] | Potency [3]
1 | COc1[nH]c2ccc(F)cc2c1C(=O)OCC1CCN(CCNS(C)(=O)=O)CC1 | inactive | inactive | inactive
2 | Cn1cnc2c(NC3CCCC3)ncnc21 | inactive | inactive | inactive
3 | O=C(O)c1cc(=O)c2ccc(Cl)cc2[nH]1 | inactive | inactive | inactive
4 | Cc1cc(C)c(NC(=O)C[C@H](CC(=O)O)c2cccc3ccccc23)c(C(=O)N2CCC3(CCCC3)CC2)c1 | inactive | inactive | inactive
5 | CCCn1c(=O)c2[nH]c(-c3ccc(OCC(=O)Nc4ccc(C#N)cc4)cc3)nc2n(CCC)c1=O | inactive | inactive | inactive
6 | Nc1ncnc2c1c(-c1ccc(Oc3ccccc3)cc1)cn2C1CCCC1 | inactive | inactive | inactive
7 | CCCNC[C@H](O)COc1ccccc1C(=O)CCc1ccccc1 | inactive | inactive | inactive
8 | NC(=NCCC[C@H](N)C(=O)O)NO | inactive | inactive | inactive
9 | O=C(Nc1cc(C(=O)Nc2ccc(S(=O)(=O)O)cc2S(=O)(=O)O)cc(C(=O)Nc2ccc(S(=O)(=O)O)cc2S(=O)(=O)O)c1)Nc1cc(C(=O)Nc2ccc(S(=O)(=O)O)cc2S(=O)(=O)O)cc(C(=O)Nc2ccc(S(=O)(=O)O)cc2S(=O)(=O)O)c1 | inactive | inactive | inactive
10 | Cc1cc(N)c2ccccc2[n+]1CCCCCCCCCCCCCC[n+]1c(C)cc(N)c2ccccc21 | inactive |  | 7.08 µM (active)
11 | O=C1C(SCCO)=C(SCCO)C(=O)c2ccccc21 | inactive | inactive | 5.01 µM (active)
12 | COC(=O)c1c(-c2cc(OC)c(OC)c(OC)c2)c2ccc(OCc3ccccn3)cc2c(=O)n1-c1ccc(N)cc1 | inactive | inactive | inactive
13 | C1CCC(N=C(NC23CC4CC(CC(C4)C2)C3)N2CCOCC2)CC1 | inactive | inactive | inactive
14 | CCSC(N)=Nc1ccc(C(F)(F)F)cc1 | inactive | inactive | inactive
15 | CC(C)C[C@H](N)CSSC[C@@H](N)CC(C)C | inactive |  | inactive
16 | C[N+](C)(C)CCC(=O)c1cccc2ccccc12 | inactive | inactive | 10 µM (active)

Row | Structure (SMILES) | outcome [1] | outcome [2] | Potency [3]
17 | CC(=O)NCCc1ccc(O)c(O)c1 | inactive | inactive | inactive
18 | CC(N)=NCc1cccc(CN)c1 | inactive | inactive | inactive
19 | COc1ccccc1NC(=O)Nc1nc(-c2cccnc2)nc2ccccc12 | inactive | inactive | inactive
20 | NCCNS(=O)(=O)c1cccc2cnccc12 | inactive | inactive | inactive
21 | COc1ccccc1CNCCCCCCNCCCCCCCCNCCCCCCNCc1ccccc1OC | inactive | inactive | inactive
22 | NCCNC(=O)c1ccc(Cl)cc1 | inactive | inactive | inactive
23 | NCCC(=O)NCCc1cnc[nH]1 | inactive | inactive | inactive
24 | COc1ccc2c(c1)c(CC(=O)N1CCOCC1)c(C)n2C(=O)c1ccc(Cl)cc1 | inactive | inactive | inactive
25 | O=C(Cc1ccc(Cl)c(Cl)c1)OCCN1CCCC1 | inactive | inactive | inactive
26 | COc1ccc2c(c1)c(CC(=O)O)c(C)n2Cc1ccc(F)cc1 | inactive | inactive | inactive
27 | Cc1cccc(C)c1NC(=O)C[N+](C)(C)C | inactive |  | inactive
28 | N#Cc1c(-c2ccccc2)no[n+]1[O-] | inactive | inactive | 10 µM (active)
29 | NCCCCCCNS(=O)(=O)c1cccc2c(Cl)cccc12 | inactive | inactive | inactive
30 | CN(C)CCCCSC(=N)N | inactive | inactive | inactive
31 | N=C(N)SCCc1cccc(CCSC(=N)N)c1 | inactive | inactive | inactive
32 | O=c1[nH]c(=O)n([C@H]2C[C@H](O)[C@@H](CO)O2)cc1/C=C/Br |  |  | inactive
